These results are taken from PubChem BioAssay AID2235 (The Scripps Research Institute Molecular Screening Center, 2010).

Each structure is given as a SMILES string. Hit rate of the full screen: of about 320,000 compounds, about 2,800 (0.88%) were called active.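 Rule for the calls: active = inhibition above the mean inhibition of all tested compounds plus 3 SD, computed separately for each screening campaign (cut at about 15% in these data); inactive = the rest.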 The sample as a whole holds a higher share of actives than the screen did.

Chain of Serine/threonine-protein phosphatase PP1-alpha catalytic subunit (Homo sapiens) (P62136 whole entry, looked up): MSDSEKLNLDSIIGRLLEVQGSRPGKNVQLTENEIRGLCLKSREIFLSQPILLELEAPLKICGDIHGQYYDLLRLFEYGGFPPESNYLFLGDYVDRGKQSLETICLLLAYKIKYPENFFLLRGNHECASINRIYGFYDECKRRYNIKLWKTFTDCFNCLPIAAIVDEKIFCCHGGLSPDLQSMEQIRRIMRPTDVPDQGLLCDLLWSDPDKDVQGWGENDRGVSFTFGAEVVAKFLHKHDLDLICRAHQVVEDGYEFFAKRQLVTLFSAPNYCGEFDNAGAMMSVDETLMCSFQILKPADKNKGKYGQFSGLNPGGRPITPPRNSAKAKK

This assay has as its target Serine/threonine-protein phosphatase PP1-alpha catalytic subunit (Homo sapiens) (UniProt P62136). The assay is described as follows: PP1-alpha phosphatase inhibitors, primary screen, counter-screen for PP5 inhibitor project, biochemical, fluorescence, OMFP substrate, single point (AID 2235). The conditions noted are these: purified PP1alpha, at 6.7 µM, active compounds read high. In general terms: Counterscreens check selectivity or assay interference.
Regarding `Cc1nn(-c2ccccc2)c2[nH]c(C(F)(F)F)cc(=O)c12`, the inhibition (as a rule, the change of the read-out against control, counted positive when it falls) is 2.68% (inactive).

As for `C=C1c2c(Cl)ccc(O)c2C(O)=C2C(=O)[C@]3(O)C(O)=C(C(N)=O)C(=O)[C@@H](N(C)C)[C@@H]3[C@@H](O)C12` (stereo partly drawn), the inhibition was 23.5% (active).

In the case of `COc1ccc(CN(C)C(=O)c2cc(-c3ccc(C)cc3C)nc3ccccc23)c(OC)c1OC`, the inhibition is 1.42% (inactive).

On to `CCC(c1nnnn1C1CCCC1)N(Cc1cccs1)Cc1cc2cccc(C)c2[nH]c1=O` (stereo not drawn), for which the inhibition is 16.5% (active).

Consider `NNC(=O)c1cnn(-c2ccccc2)c1C(F)(F)F`, for which the inhibition is 0.34% (inactive).

Consider `CC1(C)CC(=O)C(N=Nc2ccc(S(=O)(=O)N3CCCCCC3)cc2)=C(O)C1`, for which the inhibition was -0.81% (inactive).

As to `CCNC(=O)NC(=O)C(C)OC(=O)c1cc(S(=O)(=O)N2CCCCCC2)ccc1OC` (stereo not drawn), the inhibition was 1.67% (inactive).

As for `CN1C(=O)/C(=C/c2ccco2)SC1=Nc1cccc(C(=O)O)c1`, the inhibition is -2.67% (inactive).

Take `C#CCOCCOCCOCCNc1nc(N2CCN(C(=O)[C@H](CCCCN)n3cc(CCC(=O)O)nn3)CC2)nc(N2CCN(C(=O)[C@H](CCCCN)n3cc(CC(C)O)nn3)CC2)n1` (stereo partly drawn): the inhibition was 5.96% (inactive).

Turning to `O=C1CCCCN1CCCC(=O)N1CCCC(Nc2ccc(F)cc2)C1` (stereo not drawn), the inhibition was -8.73% (inactive).

With `O=C(CCC1CCCC1)N=C1SC2CS(=O)(=O)CC2N1Cc1ccccc1` (stereo not drawn), the inhibition is 5.06% (inactive).

For the compound `O=C(NCCN1CCOCC1)c1cc(-c2cccs2)nc2ccccc12`, the inhibition was -5.13% (inactive).

Consider `C=CCOc1cccc(C2C(C(=O)c3ccc(C)o3)=C(O)C(=O)N2c2nnc(C)s2)c1` (stereo not drawn), for which the inhibition was 2.22% (inactive).

In the case of `NS(=O)(=O)c1cccc(NC(=O)CN2CCCc3ccccc32)c1`, the inhibition is -0.85% (inactive).

Turning to `CCCOc1ccc(C2c3c(oc4cc(C)c(C)cc4c3=O)C(=O)N2CCCN2CCOCC2)cc1` (stereo not drawn), the inhibition is 3.82% (inactive).

For the compound `Cc1ccc(N2C(=O)C3N=NN(CC(=O)N4N=C(c5cccc6ccccc56)CC4c4ccccc4)C3C2=O)cc1` (stereo not drawn), the inhibition is 29.8% (active).

As for `CN(C(=O)COC(=O)c1nc(Cl)ccc1Cl)C1CCS(=O)(=O)C1` (stereo not drawn), the inhibition was -2.63% (inactive).

For the compound `CCc1sc(C(=O)N2CCN(CC(=O)Nc3cccc(F)c3)CC2)cc1C`, the inhibition is -1.08% (inactive).

Turning to `Cc1ccc(NC(=O)/C(=C/c2ccc([N+](=O)[O-])cc2)NC(=O)c2ccccc2)cc1`, the inhibition was 1.49% (inactive).

In the case of `CC(=O)c1ccc(N2C(=NC(=O)C(C)C)SC3CS(=O)(=O)CC32)cc1` (stereo not drawn), the inhibition is -3.39% (inactive).

With `CN1C(=O)c2ccc(C(=O)Nc3ccc(Br)cn3)cc2C1=O`, the inhibition was -4.13% (inactive).

Regarding `Cc1nnc(NC(=O)/C=C/c2ccco2)s1`, the inhibition is -3.35% (inactive).

On to `CC1CCCCN1S(=O)(=O)CCNC(=O)c1ccccc1` (stereo not drawn), for which the inhibition is -2.78% (inactive).

As for `COc1ccc(-n2nc3c(N4CCC(C(=O)NCc5ccccc5)CC4)nnc(C)c3c2C)cc1`, the inhibition was 4.6% (inactive).

On to `C/C(=N/NC(=O)CCc1ccccc1)c1ccco1`, for which the inhibition was -1.45% (inactive).

As to `Nc1ccc2nc3c(=O)[nH]c(=S)[nH]c3nc2c1`, the inhibition was 41.9% (active).

Take `CCCCCCCCCCOC(=O)Cn1c(COc2ccc(C)cc2)[n+](C)c2ccccc21`: the inhibition is 44.7% (active).

For `N#Cc1c(-c2ccccc2)nc(SCc2ccc([N+](=O)[O-])cc2)[nH]c1=O`, the inhibition is 9.45% (inactive).

As for `CCCn1c(C)cc(-c2csc(NC(=O)CCc3nc4ccccc4c(=O)[nH]3)n2)c1C`, the inhibition was 15.3% (active).

Regarding `CCn1c(SCC(=O)Nc2ccc(Br)cc2)nc2sc3c(c2c1=O)CCN(C)C3`, the inhibition was 3.91% (inactive).

Consider `Oc1ccccc1C1=NN(c2ccccc2)C(c2ccccc2)C1` (stereo not drawn), for which the inhibition is 0.4% (inactive).

Take `O=C(Nc1ccc(S(=O)(=O)NCC2CCCO2)cc1)c1ccc(F)cc1` (stereo not drawn): the inhibition was 1.04% (inactive).

Consider `NC(=O)c1ccsc1NC(=O)COC(=O)Cc1n[nH]c(=O)c2ccccc12`, for which the inhibition was -0.46% (inactive).

Turning to `COc1ccc(-c2nnc(SCC(=O)Nc3cccnc3Cl)n2C)cc1`, the inhibition was -4.29% (inactive).

On to `CCCn1nc(C(=O)Nc2ccc3nc(C)sc3c2)c2ccccc2c1=O`, for which the inhibition is -3.9% (inactive).

Consider `O=C(C1CCCO1)N1CCN(S(=O)(=O)c2ccc(Br)cc2)CC1` (stereo not drawn), for which the inhibition is 0% (inactive).

For the compound `Cc1cc(N2C(=O)C(O)=C(C(=O)c3ccc(C)o3)C2c2ccc(OCc3ccccc3)cc2)no1` (stereo not drawn), the inhibition was 26.8% (active).

Consider `CCn1c(COc2cccc(OC)c2)nnc1SCC(=O)N1CCOCC1`, for which the inhibition was -1.11% (inactive).

On to `COC(=O)N1CN(C(=O)OC)CN(C(=O)OC)C1`, for which the inhibition was -3.93% (inactive).

In the case of `O=C(N/N=C/c1cc([N+](=O)[O-])ccc1O)/C(=C\c1cccs1)NC(=O)c1ccccc1`, the inhibition was 19.9% (active).

In the case of `Cc1ccc2c(Cl)c(C(=O)Nc3nn[nH]n3)sc2c1`, the inhibition was 10.3% (inactive).

As for `Cc1ccc(NC(=O)NC(=O)N(C2CCCCC2)S(=O)(=O)c2ccccc2)cc1`, the inhibition is 0.85% (inactive).

Regarding `Cc1cccc(NC(=O)c2ccc(S(=O)(=O)N(C)CC3CCCO3)cc2)c1C` (stereo not drawn), the inhibition is 0.75% (inactive).

Turning to `CC1CCCN(S(=O)(=O)c2ccc(C(=O)Nc3nnc(-c4ccncc4)o3)cc2)C1` (stereo not drawn), the inhibition is 7.97% (inactive).

In the case of `CCOc1ccc(NC(=O)CN(C)CC(=O)NC(C)c2ccccc2)cc1OCC` (stereo not drawn), the inhibition was -1.29% (inactive).

On to `COc1ccc2nc(Nc3nc(-c4ccncc4)cs3)sc2c1`, for which the inhibition is 15.7% (active).

With `COc1ccc(C(=NN)c2ccc(OC)cc2)cc1`, the inhibition was -2.58% (inactive).

Take `C#CCOCCOCCOCCNc1nc(N2CCN(C(=O)C([C@@H](C)CC)n3cc(C(N)COC(=O)C(F)(F)F)nn3)CC2)nc(N2CCN(C(=O)[C@H](CCCCN)n3cc(C(N)CC(C)C)nn3)CC2)n1` (stereo partly drawn): the inhibition is 8.45% (inactive).

In the case of `CCOC(=O)COn1c(=O)c(-c2ccc(OCC)cc2)[n+]([O-])c2ccccc21`, the inhibition was -1.29% (inactive).

Turning to `O=C(CSc1ccccc1F)NC1CCS(=O)(=O)C1` (stereo not drawn), the inhibition was -3.59% (inactive).

Turning to `Cc1ccnc(N2CCN(C(=O)CSc3nc4ccccc4nc3N3CCCCC3)CC2)c1`, the inhibition is 2.11% (inactive).

`CC(=O)Nc1ccc(C(=O)NNC(=O)CCCCC(=O)NNC(=O)c2ccc(NC(C)=O)cc2)cc1`: the inhibition is -4.34% (inactive).

`Cc1onc(-c2ccccc2Cl)c1C(=O)N(Cc1ccc(N(C)C)cc1)C(C)C`: the inhibition was 0.01% (inactive).

Take `O=C(/C=C/c1ccc(F)cc1)NC(=S)NNC(=O)c1cccnc1`: the inhibition is 24.8% (active).

On to `Cc1cc(C)c(S(=O)(=O)NCCCN2CCOCC2)cc1Br`, for which the inhibition is -3.53% (inactive).

In the case of `O=C(O)c1cccc(N=NN2CCCCCC2)c1`, the inhibition was 2.62% (inactive).

Take `CCC(=C/c1sc2ccc3ccccc3c2[n+]1C)/C=C1\Sc2ccc3ccccc3c2N1C`: the inhibition was 79.3% (active).

On to `C=CCOc1ccc(/C=C2\SC(=S)N(CCC(=O)O)C2=O)cc1`, for which the inhibition was 6.24% (inactive).

`CC(=O)c1cccc(NC(=O)COc2ccc(S(=O)(=O)N3CCOCC3)cc2)c1`: the inhibition was -2.4% (inactive).

`Cc1ccc(Cn2nnc3c(=O)[nH]c(C4CCN(S(=O)(=O)/C=C/c5ccccc5)CC4)nc32)cc1`: the inhibition is 20.9% (active).

For the compound `C=CCn1c(=N)n(CC(O)COc2ccc(OC)cc2)c2ccccc21` (stereo not drawn), the inhibition is -0.92% (inactive).

Turning to `COc1cccc(N2CCN(c3ccc4nnc(CCC(=O)N5CCN(C)CC5)n4n3)CC2)c1`, the inhibition is -3.98% (inactive).

As for `COc1ccc(OC)c(NC(=O)CN(Cc2ccc(Cl)cc2)S(C)(=O)=O)c1`, the inhibition is 0.99% (inactive).

As to `Cc1ccc([C@@H]2CC=C(C(=O)O)[C@H](c3cccc(Cl)c3)N2S(=O)(=O)c2ccc(C)cc2)cc1`, the inhibition was 5.69% (inactive).

On to `CCOc1ccc(NC(=O)c2ccc(NC(=O)COC(=O)c3ccc(NC(=O)CC#N)cc3)cc2)cc1`, for which the inhibition is 75.8% (active).

As to `CCCn1nnnc1NCc1ccc(CC)cc1`, the inhibition was 0.05% (inactive).

In the case of `Cc1nc(Cl)cc(N/N=C/c2ccccc2)n1`, the inhibition is -6.15% (inactive).

Consider `O=C(Nc1ccc(S(=O)(=O)Nc2nccs2)cc1)c1cc(-c2ccncc2)nc2ccccc12`, for which the inhibition was 27.5% (active).

`O=C(O)c1ccccc1OCc1ccccc1Cl`: the inhibition is -3.14% (inactive).

Turning to `Cc1ccc(NC(=O)CN(C)C(=O)COC(=O)c2nccnc2N)cc1`, the inhibition is 6.11% (inactive).

Turning to `COc1ccc(S(=O)(=O)N(C)CC(=O)N2CCCC2)cc1Cl`, the inhibition was -3.22% (inactive).

On to `CC(=O)Nc1ccc(S(=O)(=O)N2CCn3cccc3C2C)cc1` (stereo not drawn), for which the inhibition is 0.86% (inactive).

Regarding `COc1ccc(CN2CCN(Cc3ccc(OC)c(OC)c3OC)CC2)cc1`, the inhibition is -0.69% (inactive).

In the case of `CCCCN(CCCC)CCC(O)c1cc2c(Cl)cc(Cl)cc2c2cc(C(F)(F)F)ccc12` (stereo not drawn), the inhibition was 17% (active).

Regarding `Cc1ccc(OCCC(=O)OCC(=O)N2c3ccccc3NC(=O)C2(C)C)cc1`, the inhibition is 0.61% (inactive).

Turning to `COc1ccc(/C=C2\SC(=O)N(CCC(=O)NC3CCS(=O)(=O)C3)C2=O)cc1` (stereo not drawn), the inhibition is -1.73% (inactive).

With `CN(CCOc1ccccc1)C(=O)c1cc(-c2ccco2)nc2ccccc12`, the inhibition is 11% (inactive).

Consider `COC(=O)c1cc(NC(=O)C2C3C=CC(C3)C2C(=O)O)cc(C(=O)OC)c1` (stereo not drawn), for which the inhibition was 2.03% (inactive).

On to `C/C(=N\c1nc2ccccc2n1C)c1cc(Cl)ccc1O`, for which the inhibition is 22% (active).

For `C=CCn1c(SCc2csc(C)n2)nc2scc(-c3ccc(C)o3)c2c1=O`, the inhibition is -0.82% (inactive).

Turning to `CC(C)=CC(=O)Nc1nnc(-c2ccc(F)cc2)s1`, the inhibition was -5.78% (inactive).

Turning to `Brc1ccc(C2=CC(c3ccco3)n3ncnc3N2)cc1` (stereo not drawn), the inhibition is 0.45% (inactive).

`CC(=O)Nc1ccc(S(=O)(=O)N2CCC(NC(=O)c3ccccc3)CC2)cc1`: the inhibition was 0.38% (inactive).

In the case of `COc1ccc(C2C(C(C)=O)=C(O)C(=O)N2c2nccs2)cc1` (stereo not drawn), the inhibition is -3.06% (inactive).

As for `O=C(CN1C(=O)NC(Cc2ccccc2)(Cc2ccccc2)C1=O)NCC1CCCCC1`, the inhibition is -3.39% (inactive).

For the compound `CCc1ccc(N(CC)c2ncnc3nc[nH]c23)cc1`, the inhibition is 2.16% (inactive).

On to `Cc1ccc2cc(CCNC(=O)c3c(-c4ccccc4Cl)noc3C)c(=O)[nH]c2c1`, for which the inhibition was 57.5% (active).

Take `O=C(NC(Cc1c[nH]c2ccccc12)C(=O)O)/C(=C/c1ccco1)NC(=O)c1ccccc1` (stereo not drawn): the inhibition is -3.53% (inactive).

With `O=[N+]([O-])/C=C/c1ccc2c(ccn2Cc2ccccc2)c1`, the inhibition is 18.3% (active).

Consider `C#CCOCCOCCOCCNc1nc(N2CCN(C(=O)CCCCCCCCCCNC(=O)Cn3cc(CCCCCN)nn3)CC2)nc(N2CCN(C(=O)CCCCCCCCCCNC(=O)[C@H](CO)n3cc(CCCSC)nn3)CC2)n1`, for which the inhibition was 64.7% (active).

For `COc1cc(OC)c(/C=N/NC(=O)c2ccc([N+](=O)[O-])cc2)cc1Br`, the inhibition is -0.65% (inactive).

`COC(=O)C1NN=C(C(=O)c2ccc(Br)cc2)C1c1cccc(Br)c1` (stereo not drawn): the inhibition is 1.62% (inactive).

Turning to `CCOc1ccc(C(O)Cn2c(=N)n(CCN3CCCCC3)c3ccccc32)cc1` (stereo not drawn), the inhibition is 0.66% (inactive).
